The record followed here is PubChem BioAssay (EPA / NIEHS).

Inconclusive results are not listed. The source made the active and inactive calls. Rule for the calls: active = hit-call score of the fitted dose curve at least 0.9, where 1 is the maximum; inconclusive = response in the unintended direction; inactive = score below 0.9.

Chain of human Serotonin, 5-Hydroxytryptamine Receptor 5A (5HT5A), HTR5A (gene 3361) (P47898 whole entry, looked up): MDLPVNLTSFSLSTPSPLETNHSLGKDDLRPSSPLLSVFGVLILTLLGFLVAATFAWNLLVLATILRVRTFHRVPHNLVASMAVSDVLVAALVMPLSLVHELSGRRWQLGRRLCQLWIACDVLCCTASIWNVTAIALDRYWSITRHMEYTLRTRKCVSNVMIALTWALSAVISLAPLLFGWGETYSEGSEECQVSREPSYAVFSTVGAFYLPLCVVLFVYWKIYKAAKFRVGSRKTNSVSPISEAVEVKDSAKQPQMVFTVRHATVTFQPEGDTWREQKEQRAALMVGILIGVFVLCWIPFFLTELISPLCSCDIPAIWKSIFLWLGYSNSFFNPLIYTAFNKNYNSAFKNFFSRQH

The assay deals with human Serotonin, 5-Hydroxytryptamine Receptor 5A (5HT5A), HTR5A (gene 3361) (UniProt P47898). The experiment in a line: NVS_GPCR_h5HT5A: NovaScreen (NVS) G Protein-Coupled Receptor Assay for human Serotonin, 5-Hydroxytryptamine Receptor 5A (5HT5A) (AID 2283251). How it is done:
NVS_GPCR_h5HT5A is a biochemical, single-readout assay that uses extracted gene-proteins from HEK293 in a cell-free assay. Measurements were taken 1 hour after chemical dosing in a 96-well plate.NVS_GPCR_h5HT5A is one of one assay component(s) measured or calculated from the NVS_GPCR_h5HT5A assay. It is designed to make measurements of radioligand binding, a form of binding reporter, as detected with scintillation counting signals by Filter-based radiodetection technology.Data from the assay component NVS_GPCR_h5HT5A was analyzed into 1 assay endpoint. This assay endpoint, NVS_GPCR_h5HT5A, was analyzed in the positive analysis fitting direction relative to DMSO as the negative control and baseline of activity. Using a type of binding reporter, loss-of-signal activity can be used to understand changes in the binding as they relate to the gene HTR5A. Furthermore, this assay endpoint can be referred to as a primary readout, because the performed assay has only produced 1 assay endpoint. To generalize the intended target to other relatable targets, this assay endpoint is annotated to the gpcr intended target family, where the subfamily is rhodopsin-like receptor.
Binding assays used specific radioligands (tritiated, iodinated) with non-radioactive competitive displacement ligands in agonist or antagonist protocols (as indicated) and various reference compounds and inhibitors to titrate specific binding to receptors and transporters. Most enzyme assays (CYPs, kinases, phosphatases, proteases, HDACs) used recombinant protein and specific substrates (fluorescence mostly, some colorimetric and radioactive) and inhibitors, followed by a biochemical separation of substrate and product. All assays for the biochemical HTS were initially run in duplicate at a single concentration (10 uM for CYP450 assays and 25 uM for all others). […] Each assay was run with positive and negative controls, and concurrent controls on every plate. The follow-up (secondary) screen tested active chemical-pairs in concentration series, as well as a few additional assays not tested in the primary screen, some selected negative inactives, and several cases re-run in the concentration series for confirmatory purposes.
In the case of `COc1ccc2cc(S(=O)(=O)N[C@H](CC(=O)N[C@H](Cc3ccc(CN4[C@H](C)CCC[C@@H]4C)cc3)C(=O)N(C)C(C)C)c3ccc4c(c3)OCO4)ccc2c1`, the outcome was inactive.

With `Cc1cc(F)ccc1-c1cc(N2CC[C@@H](O)[C@H]2CO)ncc1N(C)C(=O)C(C)(C)c1cc(C(F)(F)F)cc(C(F)(F)F)c1`, the AC50 was 7.83 µM (active).

As to `O=C(O)Cc1cc(I)c(Oc2ccc(O)c(I)c2)c(I)c1`, the result was inactive.

On to `CC/C(=C(/CC)c1ccc(O)cc1)c1ccc(O)cc1`, for which the result was inactive.

As to `O=c1[nH]sc2ccccc12`, the AC50 is 14.2 µM (active).

Consider `Cc1cc2c(cc1C(F)(F)F)N(C(=O)Nc1ccc(Oc3cccnc3C)nc1)CC2`, for which the AC50 is 4.76 µM (active).

In the case of `NCc1cccc(C2CCN(C(=O)c3ccc(C#Cc4ccccc4F)o3)CC2)c1`, the concentration at half-maximal activity (AC50) is 18.4 µM (active).

With `CN(C)c1ccc(C(=C2C=CC(=[N+](C)C)C=C2)c2ccc(N(C)C)cc2)cc1`, the concentration at half-maximal activity (AC50) is 1.99 µM (active).

As to `CCN(Cc1cccnc1)C(=O)c1cccc(Cl)c1[C@]1(C)C(=O)N(Cc2ccc(OC)cc2OC)c2ccc(Cl)cc21`, the half-maximal activity concentration (AC50) was 4.88 µM (active).

Consider `CN(C)C(=O)C1(N2CCCCC2)CCN(CC[C@@]2(c3ccc(Cl)c(Cl)c3)CN(C(=O)c3ccccc3)CCO2)CC1`, for which the AC50 is 15.7 µM (active).

For `CCCCCCCCOC(=O)c1cc(O)c(O)c(O)c1`, the concentration at half-maximal activity (AC50) is 25 µM (active).

For `CN1C(=O)N(c2ccccc2Br)Cc2cnc(Nc3ccc4c(c3)OCC(CO)O4)nc21` (stereo not given), the molecule was classed as inactive.

For `CCOC(=O)O[C@H](C)OC(=O)c1ccc2c(c1)cc(C(=O)NC1CCN(C(C)C)CC1)n2Cc1cc(-c2ccc(Cl)s2)on1`, the AC50 is 6.7 µM (active).

With `CC(C)(C)c1csc(-c2cc3cc(OCc4ccccc4CC(=O)O)ccc3o2)n1`, the result was inactive.

As to `CCN(CC)C(=O)c1cc(S(=O)(=O)Cc2ccccc2)c(N2CCC(c3ccccc3)CC2)cc1N(CC)CCN(C)C`, the concentration at half-maximal activity (AC50) is 4.84 µM (active).

The term AC50 denotes the midpoint of the concentration-response curve, whichever way the signal moves.
